Assay results as given in PubChem BioAssay (NCI).
Values joined by “and” are separate entries in the source; they are usually repeats but may differ in a detail not shown here. Equal entries are not always repeated. This is part of a sample that, as a whole, favours compounds with a hit. Of some 83,000 tested, about 20% had one in any assay.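 In brief: 96-well plates, 48 h treatment, single concentration, percent growth endpoint.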 Values without a mark were called inactive. Active and inactive are the calls of the source.

System: OVCAR-8 ovarian
Test: NCI-60 one-dose screen, 48 h (100 = growth as untreated, 0 = no growth, -100 = all killed)
Conditions: 10 µM
Procedure: Growth inhibition of the OVCAR-8 human tumor cell line is measured as a screen for anti-cancer activity. Cells are grown in 96 well plates and exposed to the test compound for 48 hours. Compounds are tested at a single concentration, which is 10^-5 M for most compounds. The reported endpoint is percent growth (GI% or GIPRCNT), where numbers from 0 - 100% represent growth inhibition, and numbers from -100% - 0 represent cell death. For example, a value of 40 represents 60% growth inhibition. A value of 0 means no net growth occurred over the course of the experiment. A value of -40 indicates 40% of cells at the beginning of the experiment died by the end of the experiment. A value of -100 means all cells are dead at the end of the experiment.
NCI-60 Human Tumor Cell Lines Screen was performed using the standard one-dose NCI protocol, which is described in more detail at https://dtp.cancer.gov/discovery_development/nci-60/default.htm.
Compounds with GIPRCNT values below 10 were considered active. Activity score was based on GIPRCNT using the following formula: […]
Score is 0 for GIPRCNT values of 100 or above, 50 for GIPRCNT values of 0, and 100 for GIPRCNT values of -100.

SMILES	growth
O=[N+]([O-])c1ccc(Br)c([N+](=O)[O-])c1	91.9%
COc1ccc(/C=C\[N+](=O)[O-])cc1OC	73.9% and 75.7%
C#CC1(O)CCC(C(C)(C)C)CC1 (stereo not given)	95.5%
NC(=O)c1cc([N+](=O)[O-])c(Cl)c([N+](=O)[O-])c1	85.1%
CC/C(=C/c1ccc(OC)cc1)[N+](=O)[O-]	1.78% (active)
O=C(CBr)Nc1ccccc1	98%
Cn1c(O)c(N=O)c(=O)n(C)c1=O	99.6% and 111%
O=[N+]([O-])c1cc[n+]([O-])c2ccccc12	-31.1% (active)
CCOP(=O)(OCC)/C(C#N)=C/c1ccc(Br)cc1	100%
O=[P+](O)c1ccccc1	99.9%
O=C1C(=O)c2ccccc2-c2ccccc21	-97.6% (active)
COc1ccc(/C=C(\C)[N+](=O)[O-])cc1OC	-27.8% (active)
Cc1cc(C(C)(C)c2ccc(O)c(C)c2)ccc1O	81.8%
[Cl][Hg][c]1ccc(Cl)s1	60%
COc1ccc2c(ccc3oc([N+](=O)[O-])cc32)c1	0.0755% (active)
CN(CCCl)c1ccc(/C=C/C2=[N+](C)c3ccccc3C2(C)C)cc1	13.1%
O=C(O)c1cc(Cc2ccc(O)c(C(=O)O)c2)ccc1O (tested in a mixture with another compound)	68.1%
O=[N+]([O-])/C=C/c1ccc(Cl)cc1[N+](=O)[O-]	17.8%
NNc1ccccc1	100%
ClCc1ccc2ccccc2n1	101%

SMILES	growth
[Cl][Hg][c]1ccc2ccccc2c1	-43.9% (active)
Oc1c(Cl)cc(Cl)c2ccccc12.[Cu+2]	83%
O=C1C=Cc2ccccc2C1=O	87.9%
COc1ccccc1[As]=[As]c1ccccc1OC (stereo not given)	-83.1% (active)
O=[N+]([O-])/C=C\c1ccc2c(c1)OCO2	89.9%
COC12c3c(C)cc(O)c4c(=O)occ(c34)C(=O)C1C13COC(=O)c4c(O)cc(C)c(c41)C(=O)C2C3OC(C)=O (stereo not given)	105%
CN(C)CC1(N)C(=O)NC(=O)NC1=O	105%
COS(=O)(=O)c1ccccc1	101%
O=c1[nH]c2ccccc2n1C1CCN(CCCC(c2ccc(F)cc2)c2ccc(F)cc2)CC1	44.3%
COc1cc(/C=C/[N+](=O)[O-])cc(Br)c1OC	31.2%
COc1cc(/C=C\[N+](=O)[O-])ccc1O	65.9% and 93.9%
O=C1CCC(=O)N1SC(Cl)(Cl)Cl	106%
O=S(=O)(F)c1ccc(Cl)cc1	102%
C/C(=C\c1ccc(Cl)c(Cl)c1)[N+](=O)[O-]	11.9% and 90.8%
C[CH2][Hg][S]c1ccccc1C(=O)O	-98.1% (active)
COC1CC2C=C(C)/C=C/C=C/C(=O)NC(c3ccccc3)C/C=C/CCC(O)CC(=O)C2=C1O (stereo not given)	-69.1% (active)
CCCCCCCC[N+]12CN3CN(CN(C3)C1)C2	101%
O=C(CCl)Nc1ccc(Cl)cc1	53.3%
Cc1ccc(C(=O)C2C(c3ccccc3)N2C2CCCCC2)cc1 (stereo not given)	103% and 101%
[O-][n+]1ccccc1S	17.2%
